# Shown are actives, neighbours in structure and some others; about 22% of the full set was active somewhere.
# CYP2C19 inh = blockers of cytochrome P450 2C19 activity – biochemical, luminescence, ADME assay, primary screen | CYP2C19 Supersomes, luciferin-H EGE luminescence, 30 min | 21% of 96,000 active | P33261 | AID 778, 2007 | inhibition, % at 5 µM;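 active = CYP2C19 inhibition above a set limit at 5 µM in the primary screen, cut at about 50% in these data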;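 note: plate controls were negative control wells for no effect and 2.5 mM tranylcypromine positive control for full effect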
# Target sequence (P33261 whole entry, looked up): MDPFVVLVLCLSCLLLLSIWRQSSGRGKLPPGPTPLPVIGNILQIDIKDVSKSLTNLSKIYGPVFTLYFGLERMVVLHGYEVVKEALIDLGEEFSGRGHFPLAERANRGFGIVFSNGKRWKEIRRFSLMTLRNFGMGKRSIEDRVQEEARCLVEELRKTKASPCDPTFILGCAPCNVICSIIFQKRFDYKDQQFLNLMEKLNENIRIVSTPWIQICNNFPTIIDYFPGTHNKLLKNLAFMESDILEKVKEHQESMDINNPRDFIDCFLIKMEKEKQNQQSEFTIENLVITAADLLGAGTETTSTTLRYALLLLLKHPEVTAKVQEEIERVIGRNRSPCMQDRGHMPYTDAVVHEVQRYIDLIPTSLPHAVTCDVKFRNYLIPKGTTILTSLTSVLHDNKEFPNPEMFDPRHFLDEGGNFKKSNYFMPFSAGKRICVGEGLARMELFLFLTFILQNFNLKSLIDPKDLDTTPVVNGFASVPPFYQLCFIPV
# CYP2C19 activ = human CYP2C19 activators, primary screen, biochemical, luminescence; recombinant CYP2C19, luciferin-H EGE luminescence; stronger effect = higher value; 0 = fully inhibited enzyme, 1 = untreated enzyme; 96,000 tested, under 10 active; activation factor at 5 µM; Cytochrome P450 2C19 (Homo sapiens), P33261; AID 1025, 2008;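 active = activation factor of at least 2 at 5 µM in the primary screen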;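 note: 0 = wells with 2.5 mM tranylcypromine and 1 = vehicle-only wells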
# CYP2C9 inh = blockers of cytochrome P450 2C9 activity – biochemical, luminescence, ADME assay, primary screen. P11712. CYP2C9 Supersomes, luciferin-H conversion. inhibition, % at 5 µM. 20% of 96,000 active;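 active = blocking of liver enzyme CYP2C9 beyond about 50% at 5 µM, limit read from the data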
# CYP2C9 activ = human CYP2C9 activators, primary screen, biochemical, luminescence; recombinant CYP2C9, luciferin-H conversion; stronger effect = higher value; factor 1 = untreated enzyme, 0 = blocked; 1.4% of 96,000 active; activation factor at 5 µM;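 active = activation factor of 2 or more for CYP2C9 at a 5 µM dose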;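 note: 0 = sulfaphenazole-blocked wells and 1 = vehicle-only wells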
# Measles CPE = compounds protecting cells from measles virus cytopathic effect, primary screen, measles RdRp inhibitor project, single point, MLSMR library, absorbance; protection (pct of control), % at 4 µM; 1.5% of 140,000 active; Measles virus-infected cells, CPE protection; AID 841, 2007; in the data active = protection mostly above about 24%, no sharp cut-off; inactive = mostly below about 26%
# Starred values were filed as active, the others as inactive; x = not tested or not shown.
SMILES,CYP2C19 inh,CYP2C19 activ,CYP2C9 inh,CYP2C9 activ,Measles CPE
CC1CCCN(c2nc3c(c(=O)[nH]c(=O)n3C)n2CCCc2ccccc2)C1 (stereo not drawn),21,0.8,62*,0.4,42*
CCOC(=O)Cc1cc(=O)n2[nH]c(-c3ccccc3)cc2n1,x,x,x,x,23
Cc1ccc(NS(=O)(=O)c2ccc(N3C(=O)CCC3=O)cc2)cc1,64*,0.4,44,0.6,4
COC(=O)c1ccc(C(=O)OC)c(NC(=O)CN(C)Cc2ccccc2)c1,x,x,x,x,8
Cc1ccc(-c2nc(-c3ccccc3)no2)c(Cl)c1,-14,1.1,-14,1.1,4
CC(=O)N1CCc2cc(S(=O)(=O)NCCCN3CCN(Cc4ccccc4)CC3)ccc21,52*,0.5,50,0.5,17
S=C(NCCc1ccccc1)Nc1ccccc1Cl,x,x,x,x,4
CC(C)Nc1nc(NC(C)C)nc(Oc2ccc(OCc3ccccc3)nn2)n1,16,0.8,18,0.8,4
CC(NC(=O)c1ccco1)C(c1cccs1)N1CCN(c2ccccc2)CC1 (stereo not drawn),56*,0.4,25,0.7,12
CCn1c(SCC(=O)c2ccc(F)cc2)nnc1-c1ccoc1C,38,0.6,31,0.7,7
CCN(c1ccc(NC(=O)CCNC(=O)c2ccco2)cc1)C(C)C,x,x,x,x,2
CC(=NCCCn1ccnc1)c1c(-c2ccccc2)[nH]n(-c2nc3ccccc3s2)c1=O,99*,0,98*,0,1
COc1ccc(S(=O)(=O)N2CCN(c3ccccn3)CC2)cc1OC,70*,0.3,37,0.6,3
Cn1c(=O)cc(SCC(=O)N2CCN(c3ccccc3)CC2)c2ccccc21,51*,0.5,-43,1.4,3
Cn1c(SCc2nc(-c3ccc(Cl)cc3)no2)nnc1-c1cccs1,24,0.8,16,0.8,8
Cc1ccc(C(=O)O)cc1N=Cc1cc(Br)cc(Br)c1O,x,x,x,x,2
O=C(c1ccc(N2CCCC2=O)cc1)N1CCN(c2ccccc2)CC1,20,0.8,40,0.6,14
CCOC(=O)C1=C(CSc2nc3c(cc2C#N)CN(C)CC3)OC(N)=C(C#N)C1c1ccccc1 (stereo not drawn),43,0.6,41,0.6,13
N#Cc1nc(-c2cccs2)oc1NCc1ccco1,76*,0.2,90*,0.1,8
CN1CCN(C(=O)c2cn(-c3ccccc3)nc2-c2cccnc2)CC1,-2,1,-30,1.3,5
Brc1[nH]nc2ccccc12,10,0.9,-12,1.1,17
N=C1C(c2ccc(Br)cc2)=C(O)C2CCc3ccccc3N12 (stereo not drawn),50*,0.5,27,0.7,2
COc1cc(C(=O)Nc2cc(C(F)(F)F)ccc2Cl)cc(OC)c1OC,12,0.9,20,0.8,3
O=C(Nc1ccccc1Cl)ON=C1c2ccccc2-c2ccccc21,30,0.7,78*,0.2,4
O=C(COC(=O)CCN1C(=O)c2ccccc2C1=O)Nc1ccc(S(=O)(=O)N2CCCC2)cc1,54*,0.5,96*,0,2
SMILES,CYP2C19 inh,CYP2C19 activ,CYP2C9 inh,CYP2C9 activ,Measles CPE
Cc1ccc(-c2nc3ccccc3s2)cc1S(=O)(=O)N1CCCC1,69*,0.3,93*,0.1,7
Cc1ccc(OCCOCCN(C)C)c(Cl)c1,x,x,x,x,23
S=c1[nH]nc(Cc2cccc3ccccc23)n1-c1ccccc1,47,0.5,90*,0.1,17
COc1ccccc1NC(=O)CCn1c(=O)sc2ccccc21,x,x,x,x,51*
CCS(=O)(=O)Nc1ccc(C2=NN(C(=S)Nc3ccccc3)C(c3ccco3)C2)cc1 (stereo not drawn),x,x,x,x,12
CCOC(=O)c1c(C)[nH]c(N=Nc2ccccc2)c1C,19,0.8,33,0.7,5
Cc1ccc(SCC(=O)NCC(C)C)cc1,75*,0.3,50*,0.5,32
Cc1ccc(C)c(N2CCN(C(=O)c3csc4ccccc34)CC2)c1,x,x,x,x,10
Cc1cccc(OCCOC(=O)C2CCN(S(=O)(=O)c3cccs3)CC2)c1,47,0.5,65*,0.3,10
CCOC(=O)C1=C(N)n2c(s/c(=C\c3cccs3)c2=O)=C(C(=O)OCC)C1c1cccs1 (stereo not drawn),29,0.7,78*,0.2,6
O=C1CN(C(=O)COC(=O)c2ccccc2NCc2ccco2)c2ccccc2N1,56*,0.4,40,0.6,9
CN(c1cccc(NC(=O)c2ccc(Cl)c(S(=O)(=O)Nc3ccccc3)c2)c1)S(C)(=O)=O,85*,0.2,97*,0,12
N=c1c(C(=O)NCc2ccco2)cc2c(=O)n3ccccc3nc2n1Cc1ccccc1,34,0.7,46,0.5,19
CCOC(=O)c1cc(C#N)c(Oc2ccccc2OC)nc1-c1ccccc1,42,0.6,64*,0.4,6
COCCN(CC(=O)Nc1cccc(C)c1)S(=O)(=O)c1ccc(S(=O)(=O)N2CCCC2)cc1,-2,1,61*,0.4,3
COc1ccc(NC(=O)C2CCCN2S(=O)(=O)c2cccc3cccnc23)c(OC)c1 (stereo not drawn),31,0.7,92*,0.1,20
N#Cc1ccc(NC(=O)c2sc3cc(C(F)(F)F)cnc3c2-c2cccs2)cc1,-10,1.1,62*,0.4,12
CCOC(=O)c1ccccc1NS(=O)(=O)c1ccccc1,98*,0,-52,1.5,7
CCCCOC1(c2ccccc2)NC(=S)NN=C1c1ccccc1 (stereo not drawn),79*,0.2,95*,0.1,7
CC(C)(C)N1CC2([N+](=O)[O-])CN(C(C)(C)C)CC([N+](=O)[O-])(C1)C2,13,0.9,6,0.9,7
Cn1c(C(=O)OC(C(=O)NC2CCCC2)c2cccnc2)cc2sccc21 (stereo not drawn),x,x,x,x,5
Fc1cccc(F)c1CN1CCN(c2ncccn2)CC1,79*,0.2,43,0.6,12
O=C(C1CCCCN1S(=O)(=O)c1ccccc1)N1CCN(Cc2ccccc2)CC1 (stereo not drawn),62*,0.4,-11,1.1,11
COc1cccc(N(CC(=O)NCCSc2ccc(Cl)cc2)S(C)(=O)=O)c1,14,0.9,16,0.8,9
COc1cccc(-n2nc(C(=O)Nc3ccc4c(c3)OCO4)c3ccccc3c2=O)c1,42,0.6,90*,0.1,14
